# Experimental data as given in PubChem BioAssay AID2685 (National Center for Advancing Translational Sciences (NCATS), 2010).
# In all, about 320,000 compounds went through this assay and about 2,100 (0.66%) were called active. Roughly 53% stayed inconclusive and do not appear here. The call rests on the fitted dose curve; in most records, active means well fitted inhibition curve with a large enough effect in the signal ratio, with a control signal flat (not every such curve was filed as active); inconclusive means small, poorly fitted or top-dose-only effect, or effect the other way, or a change in a side signal; inactive means flat fitted curve, though single readings scatter; the % refers to the signal ratio. This excerpt belongs to a sample that is enriched for actives.
# Assay: qHTS Assay for Lipid Storage Modulators in Drosophila S3 Cells;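 on cell number change: cells counted by Cell Tracker Red CMTPX staining in the red channel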; on lipid storage change, negative = inhibition: on the % scale 0 is the no-effect control and ±100 the full control effect
# Conditions: BODIPY lipid droplet fluorescence, 18-24 h, cells fed with added oleic acid; cell number change: measured here: cell count max response; series mostly up to 46.1 µM; lipid storage change, negative = inhibition: at the top concentration
# In short: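 Drosophila S3 cells got compounds at several concentrations plus oleic acid (400 uM solution). Laser-scanning cytometry with 488 nm excitation read lipid droplets at 500-530 nm and cells at 575-640 nm. Percent activity was relative to 20 uM Triacsin C.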
# Potency means the concentration at half of the fitted maximal effect.
SMILES,"lipid storage change, negative = inhibition",cell number change [%],Potency,outcome
CCN(C(=O)COC(=O)c1ccc(Cl)c(N)c1)C1CCS(=O)(=O)C1 (stereo not drawn),0.308% (inactive),6.77,–,–
O=C(Cn1[nH]c(=O)c2ccccc2c1=O)Nc1cccnc1,-4.67% (inactive),7.37,–,–
COc1cc(OC)c(NC(=O)C(=O)CC(=O)c2ccc(C)cc2C)cc1Cl,–,-12.6,–,inactive
O=c1cc2c(n[nH]1)-c1ccccc1CC2,-0.241% (inactive),1.15,–,–
CCOc1ncccc1C(=O)OCC(=O)N1CC(=O)Nc2ccccc21,–,–,–,inactive
O=C1C=Cc2ccccc2/C1=C/c1[nH]c(=O)[nH]c1O,5.67% (inactive),1.79,–,–
COc1cc(C(=O)NCCOc2ccccc2)cc(OC)c1OC,1.93% (inactive),-10.6,–,–
Cc1nc([N+](=O)[O-])cn1-c1ccc(N)cc1,-3.85% (inactive),-2.93,–,–
CCOc1ccc(OCCN2CCCCC2)cc1,–,-0.326,–,inactive
C/C(=N\NC(=O)Cc1cccn1C)c1ccc([N+](=O)[O-])cc1,8.91% (inactive),2.69,–,–
O=C(CN1C(=O)C2CC=CCC2C1=O)NC1=NCCS1 (stereo not drawn),-0.923% (inactive),4.96,–,–
O=c1c2nnn(-c3ccc(Br)cc3)c2ncn1Cc1ccccn1,14.2% (inactive),17.2,–,–
COC(=O)CCC(=O)NN1C(=O)c2ccccc2C1=O,-14.5% (inactive),9.79,–,–
COc1ccc2c(=O)c3ccccc3oc2c1,-3.99% (inactive),-11.6,–,–
O=C1/C(=C\c2ccsc2)N2CCC1CC2,-13% (inactive),5.98,–,–
CCOC(=O)Cc1csc(SCC(=O)Nc2cccc(Cl)c2)n1,-3.77% (inactive),13.5,–,–
COc1ccc(C(=O)/C=C/Nc2ccc(S(=O)(=O)Nc3cc(OC)nc(OC)n3)cc2)c(OC)c1,–,34.2,29.1 µM (active),–
COc1ccc(-n2c(-c3cccc(C)c3[N+](=O)[O-])n[nH]c2=S)cc1,-20.3% (inactive),2.37,–,–
Cc1cc(C)c(-c2cc(C(=O)Nc3cc(C)ccc3C)[nH]n2)c(O)c1,-1.74% (inactive),2.08,–,–
Cc1nnc2n(c1=O)C(CS(=O)(=O)c1ccc3ccccc3c1)CS2 (stereo not drawn),7.18% (inactive),2.91,–,–
CCOc1ccccc1-n1c(SCC(=O)N2CCOCC2)nnc1-c1ccccn1,3.34% (inactive),1.75,–,–
CC(C)OC(=O)CSc1nc2c(cc1C#N)CCCCC2,-3.11% (inactive),–,–,–
COc1cc(NC(=O)c2cccc([N+](=O)[O-])c2)ccc1NC(=O)c1ccco1,–,-8.46,–,inactive

SMILES,"lipid storage change, negative = inhibition",cell number change [%],Potency,outcome
Cc1ccc(-n2c(C)cc(C(=O)COc3c(CO)cc(F)cc3CO)c2C)cc1C,–,4.17,8.2 µM (active),–
CSc1nc(=S)n(Cc2ccccc2)c(C)c1C(C)=O,0.545% (inactive),2.19,–,–
CC1(C)Cc2c(cnn2-c2ccc(F)cc2)C(NC(=O)C2=NNC(=O)CC2)C1 (stereo not drawn),–,–,–,inactive
Cc1cccc(N(Cc2cc(=O)[nH]c3ccccc23)C(=O)C(C)C)c1,-11.5% (inactive),-7.9,–,–
CSc1nc(=S)n(-c2ccccc2)c(C)c1C(C)=O,-5.3% (inactive),-14.2,–,–
COc1cc(-n2c(=O)c3ccccc3n(CC(=O)c3ccc(Br)cc3)c2=O)cc(OC)c1OC,-0.64% (inactive),7.89,–,–
CCn1c(O)c(C(C#N)=C2N=c3ccccc3=N2)c2ccccc21,-0.582% (inactive),24.7,–,–
OCCN(CCO)c1nc(-c2ccccc2)nc2c1oc1ccccc12,-0.413% (inactive),-3.98,–,–
Cc1ccc(/C=C/C(=O)N(Cc2cccs2)C2CCS(=O)(=O)C2)cc1 (stereo not drawn),18.4% (inactive),11.3,–,–
O=C(CCN1C(=O)/C(=C/c2ccc(F)cc2)SC1=S)N[C@@H](CO)Cc1ccccc1,–,-1.15,29.1 µM (active),–
O=C(CCN1C(=O)COc2ccccc21)N1CCN(c2ccccc2)CC1,–,0.131,–,inactive
CCCCc1c(O)nc(SCC(=O)c2ccccc2)n(-c2ccccc2OC)c1=O,1.38% (inactive),11.3,–,–
Cc1ccc(NC(=O)c2cccnc2)cc1S(=O)(=O)N(C)C,-15% (inactive),5.29,–,–
C=C1CCC[C@]2(C)C[C@H]3OC(=O)C(CN4CC(C)OC(C)C4)[C@H]3C[C@@H]12 (stereo partly drawn),1.66% (inactive),8.39,–,–
CCOC(=O)c1nnn(-c2nonc2N)c1CSc1nnc(N)s1,–,–,–,inactive
COc1cccc(C(=O)OC2CCCN(C)C2)c1 (stereo not drawn),–,-20.8,23.1 µM (active),–
O=C(CSc1ccccn1)N1CCN(c2ncc(C(F)(F)F)cc2Cl)CC1,4.42% (inactive),6.61,–,–
CC(=O)CSc1ncnc2nc[nH]c12,1.08% (inactive),–,–,–
COc1ccc(CC(=O)Nc2ccc(C(=O)Nc3ccccc3C(=O)O)cc2)cc1OC,13.2% (inactive),17.1,–,–
O=C(Nc1ccnn1C1CCN(Cc2ccc(O)c(Cl)c2)CC1)C1CCCC1,–,6.1,–,inactive
COc1ccccc1C(=O)C1CCCN(Cc2cccc3nccnc23)C1 (stereo not drawn),–,15,–,inactive
CCOc1ccc(CCNC(=O)C2CCCN(S(=O)(=O)N3CCOCC3)C2)cc1OCC (stereo not drawn),-4.66% (inactive),0.288,–,–
Cc1noc(C)c1S(=O)(=O)N1CCC(C(=O)Nc2ccc(OC(F)(F)F)cc2)CC1,–,-15.1,18.4 µM (active),–

SMILES,"lipid storage change, negative = inhibition",cell number change [%],Potency,outcome
COCC(=O)Nc1ccc(C(C)C)cc1,–,24.3,–,inactive
COc1ccc(NC(=O)C2CCN(S(C)(=O)=O)CC2)cc1OC,16.9% (inactive),11.1,–,–
CCN(CC)CCNC(=O)c1cn(CC)c2cc(N3CCN(C(=O)c4ccco4)CC3)c(F)cc2c1=O,-9.28% (inactive),3.39,–,–
O=C1O/C(=C\C(=O)N2CCOCC2)c2ccccc21,7.9% (inactive),1.94,–,–
CCN(CC)CC(=O)Nc1cccc2c1C(=O)c1ccccc1C2=O,2.18% (inactive),7.09,–,–
O=C(Nc1ncccn1)c1cccc(F)c1,20.9% (inactive),-18.7,–,–
CCCCNC(=O)COC(=O)c1c2c(nc3ccccc13)CCC2,–,1.26,7.31 µM (active),–
O=[N+]([O-])c1ccc(-c2nc(-c3cccs3)c(-c3cccs3)[nH]2)cc1,–,7.44,23.1 µM (active),–
C[C@@H]1C=CC(=O)O[C@@H]1c1ccc(C(F)(F)F)cc1,16.1% (inactive),9.88,–,–
Cc1cc(C)c(Cc2c(C)nc3c(C(=O)NCc4ccco4)cnn3c2C)c(C)c1,–,–,6.51 µM (active),–
O=C(Nc1ccc(C2CC2(Cl)Cl)cc1)c1cccc([N+](=O)[O-])c1 (stereo not drawn),–,-18.3,20.6 µM (active),–
CCS(=O)(=O)n1nc(-c2ccco2)nc1N,0.971% (inactive),19.9,–,–
CCC(=O)c1ccc(NC(C)=O)cc1O,-9.98% (inactive),-16.5,–,–
Cc1ccc[n+](CC(=O)c2ccc(Br)cc2)c1,–,14.7,11.6 µM (active),–
Cc1ccc(-c2csc(NC(=O)c3cccc(S(=O)(=O)N4CCN(C)CC4)c3)n2)cc1,12.3% (inactive),13,–,–
CCC(C(=O)NCc1ccco1)N(C(=O)CNS(=O)(=O)c1ccc(F)cc1)c1ccccc1F (stereo not drawn),–,-1.9,–,inactive
O=C(OCCOCCN=C1NS(=O)(=O)c2ccccc21)C1CC(=O)N(c2ccccc2)C1 (stereo not drawn),–,–,8.2 µM (active),–
CCOC(=O)C(C(=O)OCC)c1c([N+](=O)[O-])c(=O)n2c3c(cccc13)CCC2,12.6% (inactive),0.163,–,–
CC1(C)CC(=O)N(c2ccc(C#N)cc2)C(=O)C1,2.37% (inactive),-0.525,–,–
Cc1cc(OCCCC(=O)Nc2cccc(-n3cnnn3)c2)ccc1Cl,–,3.23,3.26 µM (active),–
CCCCn1c(=O)[nH]c(=O)c2c1nc(-c1ccc(OC)c(Br)c1)n2CC(C)C,–,9.66,0.326 µM (active),–
COc1cccc(-c2noc(CCCC(=O)N3CCOCC3)n2)c1,-11.5% (inactive),-4.07,–,–
CC1=C(C(=O)OCC2CCCO2)C(c2ccc(Cl)c(Cl)c2)NC(=O)N1 (stereo not drawn),0.886% (inactive),6.97,–,–

SMILES,"lipid storage change, negative = inhibition",cell number change [%],Potency,outcome
Cc1cc(C)cc(C(=O)/C=C2\NC(=O)CS2)c1,-9.56% (inactive),–,–,–
COc1ccccc1NC(=S)NC1CCCCC1,-1.18% (inactive),22.1,–,–
CCc1ccc(S(=O)(=O)/N=C2\C=C(Nc3ccc(O)cc3)C(=O)c3ccccc32)cc1,–,15.8,–,inactive
CC(Oc1cc2oc(=O)c3c(c2cc1Cl)CCC3)C(=O)NCCN1CCOCC1 (stereo not drawn),–,9.27,–,inactive
CC(=O)c1cc(-c2ccccc2)n(CC(=O)NC2CCCC2)c1C,-17.9% (inactive),-1.74,–,–
CC(C)(C)c1ccc(/C=N/NC(=O)C2CCCC2)cc1,–,-15.9,–,inactive
O=C(CCN1CCc2ccccc2C1)Nc1ccc(F)c(F)c1,–,–,–,inactive
CC(C)(C)c1nnc(NC(=O)c2ccc3c(c2)OCO3)s1,–,5.88,–,inactive
CCC1Oc2ccccc2N(CC(=O)NC2CCCCC2C)C1=O (stereo not drawn),–,-4.58,29.1 µM (active),–
CCN(CC)CCNC(=O)CCn1nc(-c2ccc(Cl)cc2)ccc1=O,-4.06% (inactive),9.34,–,–
CCCNc1c(NS(=O)(=O)c2ccc3c(c2)CCCC3)c(=O)oc2ccccc12,13.3% (inactive),-4.72,–,–
Cc1cc2c(cc1S(=O)(=O)Nc1cccc(C)c1C)n(C)c(=O)c(=O)n2C,–,-26.2,9.2 µM (active),–
CCCN1C2CCCC1CC(NC(=S)NCCCOCC)C2 (stereo not drawn),–,-29.4,–,inactive
Cc1ccccc1C(=O)N1CCN(c2ccc(NC(=O)c3cccnc3)cc2)CC1,-0.627% (inactive),24.6,–,–
O=C1OCCC1Sc1nnc(-c2cccc(Br)c2)o1 (stereo not drawn),–,-11.2,20.6 µM (active),–
CC(NC(=O)NC(N)=O)(C(F)(F)F)C(F)(F)F,-6.44% (inactive),2.2,–,–
COc1ccc(/C=C(\C#N)C(=O)c2c(C)[nH]c3ccccc23)cc1OC,–,–,–,inactive
Cc1ccc(C(=O)NCCn2cc(SCC(=O)Nc3cc(C)on3)c3ccccc32)cc1,-4.46% (inactive),–,–,–
COc1cc(NC(=O)N[C@H](C(=O)O)C(C)C)cc(OC)c1,–,-13.1,5.8 µM (active),–
CC1(C)CC2CC(C)(CN2C(=O)c2cc(-c3ccc(O)cc3)on2)C1 (stereo not drawn),–,16.1,0.92 µM (active),–
CCCOc1ccc(N2C(=O)CC(NCc3cccs3)C2=O)cc1 (stereo not drawn),4.41% (inactive),15.4,–,–
COc1ccc(NC(=O)CSc2nc3ccccc3nc2N2CCCCC2)cc1,–,-10.4,–,inactive
CN(CCc1ccccn1)Cc1ccc(Cl)cc1,–,7.49,–,inactive
